Assay outcomes: PubChem BioAssay, National Center for Advancing Translational Sciences (NCATS)
PINK1 expr mod = changes PINK1 expression | PINK1 immunofluorescence, high-content cytometry, 24 h | Potency, µM (top dose mostly 76.6 µM), hits mostly activators | 410,000 compounds, 0.2% hits; active = well fitted activation curve with a large enough effect; inconclusive = small, poorly fitted or top-dose-only effect; cell line not stated here; note: nearly all actives have a fitted effect of over 65% in size
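Measures PINK1 amount and localization on or inside mitochondria by immunofluorescence. Stable cells get compounds at 5 concentrations for 24 hours before fixation and staining; CCCP controls included.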
MCF10A rereplic = inducers of DNA re-replication in MCF 10A breast cells; MCF 10A DNA re-replication, Hoechst nuclear intensity, 48 h; Potency, µM (doses to about 46.1 µM), usual class: activators; 350,000 compounds, 2.9% hits; note: nearly all actives have a fitted effect of over 50% in size
KB-3-1 cytotox = kills parental KB-3-1 adenocarcinoma cells; KB-3-1 viability, CellTiter-Glo ATP luminescence, 72 h; Potency, µM (top dose mostly 46.1 µM), hits mostly cytotoxic; 400,000 compounds, 1.4% hits; AID 1347075; note: nearly all actives have a fitted effect of over 60% in size
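Multi-concentration cytotoxicity screen in KB-3-1 cells grown in DMEM lacking phenol red with 10% FBS. After 72 h at 37 °C with compound, ATP-dependent luminescence was recorded.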
KB-V1 MDR tox = KB-V1 MDR subline cytotoxicity | KB-V1 MDR cells viability, CellTiter-Glo, 72 h | Potency, µM (series often up to 46.1 µM), usual class: cytotoxic | 400,000 compounds, 3.4% hits | AID 1347076; note: nearly all actives have a fitted effect of over 60% in size
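KB-V1, DMEM (no phenol red) + 10% FBS; cpd pin-transferred, titration series; 72 h, 37 degrees C; CellTiter-Glo, luminescence. Data normalized, curve-fit.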
SW480 rereplic = DNA re-replication induction in SW480 cells; SW480 DNA re-replication, Hoechst DNA content imaging, 48 h; Potency, µM (top dose mostly 46.1 µM), usual class: activators; 340,000 compounds, 1.8% hits; AID 624297; note: nearly all actives have a fitted effect of over 55% in size
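Image-based DNA-content assay: after two days of treatment, nuclei were labelled with the DNA dye Hoechst and imaged, and hits were compounds raising the count of nuclei showing high fluorescence intensity.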
ALOX12 inh = ALOX12 (human) lipoxygenase inhibition; purified 12hLO, xylenol orange hydroperoxide absorbance; P18054; Potency, µM (highest dose often 108 µM), most hits filed as inhibitors; 580,000 compounds, 1.1% hits
Target sequence (P18054 whole entry, looked up): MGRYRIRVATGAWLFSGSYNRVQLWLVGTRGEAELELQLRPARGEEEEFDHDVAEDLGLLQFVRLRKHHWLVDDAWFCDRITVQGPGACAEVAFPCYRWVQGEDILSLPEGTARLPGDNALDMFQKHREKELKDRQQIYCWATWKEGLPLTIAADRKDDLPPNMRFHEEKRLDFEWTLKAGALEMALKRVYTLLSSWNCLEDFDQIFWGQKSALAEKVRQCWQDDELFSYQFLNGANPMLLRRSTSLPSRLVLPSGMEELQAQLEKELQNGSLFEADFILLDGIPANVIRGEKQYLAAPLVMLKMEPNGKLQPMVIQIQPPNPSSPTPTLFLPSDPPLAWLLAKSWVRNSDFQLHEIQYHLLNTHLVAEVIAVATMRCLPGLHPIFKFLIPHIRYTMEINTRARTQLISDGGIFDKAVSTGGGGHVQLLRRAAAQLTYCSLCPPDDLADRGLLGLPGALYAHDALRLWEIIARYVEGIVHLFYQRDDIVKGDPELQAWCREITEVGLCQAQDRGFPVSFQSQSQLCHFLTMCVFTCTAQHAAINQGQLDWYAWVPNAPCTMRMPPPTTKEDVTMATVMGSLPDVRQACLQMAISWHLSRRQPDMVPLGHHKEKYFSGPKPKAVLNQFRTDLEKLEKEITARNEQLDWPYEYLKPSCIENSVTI
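Hydroperoxide product was detected by ferrous iron/xylenol orange as the 573 to 405 nm absorbance ratio. Arachidonic acid at 40 uM (final) was turned over for 30 min at room temperature by 150 nM human 12hLO, pH 7.0 Hepes buffer, after 15 min compound preincubation.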
Hits are given with their value; 0 = inactive; ? = inconclusive; - = no result shown; ! = not active in a repeat; [ ] = remark or other dose. A selection: hits, their analogues and other compounds. The true share with any hit is near 5.8%. Unless noted, calls come from the whole dose curve; as a rule, active = well fitted curve in the direction sought with a large enough effect; inconclusive = small, poorly fitted or top-dose-only effect, or another doubt; inactive = no such curve, though single readings can be large; an effect the other way counts as inactive or inconclusive.

SMILES	PINK1 expr mod	MCF10A rereplic	KB-3-1 cytotox	KB-V1 MDR tox	SW480 rereplic	ALOX12 inh
CN1CCC(OC(=O)Cc2ccc(Cl)cc2)CC1	0	0	0	?	15µM	0
CCCCCC(=O)Nc1nc(C)c(-c2csc(Nc3ccccc3OC)n2)s1	0	?	0	0	0	0
CC1(C)Cc2nc3sc4c(=O)[nH]cnc4c3cc2CS1	0	0	0	0	0	0
COc1ccc(-c2c(C#N)c(N)nc3c2CCc2ccccc2-3)cc1OC	0	1.64µM	5.8µM	5.17µM	?	0
O=C1OC(/C(=C\Nc2ccc(F)cc2F)[N+](=O)[O-])c2ccccc21 (centres undefined)	0	0	0	0	0	0
Cc1ccc(C(=O)N/N=C/c2cn(Cc3ccccc3)c3ccccc23)cn1	0	?	16.4µM	?	?	0
CCOCCCNC(=O)c1cc2cc(S(=O)(=O)N(C)C)ccc2n1CC	-	-	-	-	-	0
O=C(NCc1ccc(Cl)cc1)c1cc2c(s1)-c1ccccc1SC2	0	-	-	-	-	?
Cc1ccc(NC(=O)c2c(C)oc(C)c2C)c(O)c1	-	-	-	-	-	0
O=C1NC(=Nc2cccnc2)S/C1=C/c1ccc(F)cc1	0	7.31µM	?	?	?	0
CCCCn1nc(C(=O)Nc2cc(F)ccc2C)c2ccccc2c1=O	-	-	-	-	-	0
C=CCN1C(=O)c2ccccc2Sc2ccc(C(=O)N3CCN(C)CC3)cc21	0	0	0	9.2µM	0	0
CCCc1cc(NCCCCO)n2c(nc3ccccc32)c1C#N	0	0	0	23.1µM	0	0
CCOC(=O)C(C)N1N=C(/C=C/c2ccc(C)cc2)CCC1=O (centres undefined)	0	0	?	16.4µM	0	0
O=C1C=CC(=O)N1CCCCCCN1C(=O)C=CC1=O	0	3.7µM	?	18µM	12µM	?
O=C(NC(=S)NCCC1=CCCCC1)c1cccs1	-	-	-	-	-	11µM
CCN1CCCC1CNCC1CCCCC1 (centres undefined)	-	-	-	-	-	0
CC(Cc1c[nH]c2ccccc12)NC(=O)CNc1nc(Cl)nc2nc[nH]c12 (centres undefined)	-	-	-	-	-	0
O=C(O)c1cccc(-c2cc3ccccc3oc2=O)c1	-	-	-	-	-	0
Cc1ccccc1NC(=S)NCc1ccc2[nH]c3c(c2c1)CCCC3	0	6.51µM	0	0	?	?
O=C(Cc1ccc(F)cc1)Nc1cccc(-c2cn3c(n2)SCC3)c1	0	0	0	18.4µM	0	0
O=C(CNCc1ccccc1)Nc1ccccc1-c1ccccc1	0	23.1µM	0	0	0	0
CCN(CC)c1cc(C)c2cc(NC(=O)c3ccccc3OC)ccc2n1	?	?	18.4µM!	?	?	0
COc1ccc(C2CC(c3cccc(C(F)(F)F)c3)=NN2c2ccc(S(N)(=O)=O)cc2)cc1 (centres undefined)	0	?	?	?	?	0
CC(C)c1ccc(OCCCCCN2CCOCC2)cc1	0	?	0	0	0	?
SMILES	PINK1 expr mod	MCF10A rereplic	KB-3-1 cytotox	KB-V1 MDR tox	SW480 rereplic	ALOX12 inh
COc1cc(/C=C2/C(=O)NN(c3ccc(Cl)cc3)C2=O)cc(Br)c1O	0	0	0	?	0	0
COc1ccc2[nH]c(C[C@@H]3C[C@@H](C(C)C)[C@H](CNC(=O)C4CCC4)C=C3C)nc2n1	-	-	-	-	-	0
O=S(=O)(Nc1cccc2c1ccc1cccn12)c1cccs1	0	14µM	0	0	0	?
COc1ccccc1C1=NOC(C(=O)NCc2ccccc2)C1 (centres undefined)	-	-	-	-	-	0
C=CCn1c(C)cc(C(=O)COC(=O)Cn2cnc3c2c(=O)n(C)c(=O)n3C)c1C	-	-	-	-	-	0
CC(C)(N)C(=O)N1CCN(c2nc(-c3ccccc3)nc3c2CCC3)CC1	-	-	-	-	-	0
Cn1c(=O)c2c(ncn2CC(=O)OCc2ccc(C(C)(C)C)cc2)n(C)c1=O	-	-	-	-	-	0
COc1ccc2c(/C=C/c3cc[n+](C)cc3)c[nH]c2c1	?	0	1.8µM	?	0	?
Cc1cc(-c2ccccc2)n(-c2ccc(C(=O)N3CCN(c4ncccn4)CC3)cc2)n1	0	0	?	2.9µM	0	0
CCCC(=Nc1ccccc1OC)C1=C(O)CC(c2ccccc2)CC1=O (centres undefined)	0	?	0	0	0	0
O=C1CC(c2noc(-c3ccc(-c4ccccc4)cc3)n2)CN1c1ccc(F)cc1 (centres undefined)	-	-	-	-	-	0
COCCSc1ccccc1C(=O)Nc1ccc(Cl)cc1	0	0	0	?	0	17.8µM
CCOc1ccc(NC(=NCc2ccc3c(c2)OCO3)SC2CC(=O)N(c3ccc(OCC)cc3)C2=O)cc1 (centres undefined)	0	21µM	0	?	0	0
COc1ccc(CC(=O)NCc2ccccc2)cc1	0	7.31µM	?	0	?	0
COc1ccc(Nc2nc(-c3cccs3)nc3ccccc23)cc1	0	16.4µM	?	18.4µM	0	?
CCOC(=O)C(C)Oc1ccc2c(-c3ccccc3)cc(=O)oc2c1C (centres undefined)	-	-	-	-	-	0
Cc1ccc(C(=O)N2CC(=O)Nc3ccc(F)cc3C2c2ccccc2)cc1[N+](=O)[O-] (centres undefined)	0	0	0	15µM	0	0
O=C(Nc1ccc(Br)cc1)C1CCN(C(=O)c2ccco2)CC1	0	0	0	21µM	0	0
COC(=O)c1c(NC(=O)Cc2cccs2)sc(C(=O)NC2CCCCC2)c1C	?	0	0	0	?	0
Cc1nn2c(N3CCN(CCO)CC3)c3c(nc2c1-c1ccccc1)CCCC3	0	0	0	0	?	0
O=c1c2ccccc2nnn1CSc1nnc(COc2ccc(Cl)cc2)n1Cc1ccco1	0	0	?	?	0	0
CCOc1ccc(N2C(N)=NC(N)=NC2(C)C)cc1	0	7.3µM	?	0	0	0
N#Cc1ccccc1OCc1cccc2ccccc12	-	-	-	-	-	0
CCCCNC(=S)NCc1ccc2[nH]c3c(c2c1)CCCC3	?	0	0	20.6µM	0	?
CN1CCCN(C(=O)c2ccc(Cl)c(S(=O)(=O)N(C)c3ccccc3)c2)CC1	0	21µM	0	?	0	0
O=C(CCCN1C(=O)/C(=C/c2cccc(Br)c2)SC1=S)NCCCN1CCOCC1	0	23µM	?	?	0	?
CC(C)C(NS(=O)(=O)c1c(Cl)cccc1Cl)C(=O)OCC(=O)c1c[nH]c2ccccc12 (centres undefined)	0	0	0	20.6µM	-	0
O=C1C=CC(=Nc2cccc3c2C(=O)c2ccccc2-3)O1	0	?	?	0	23.1µM	-
